64 compounds from publication PMC4552634, “A New Set of Chemical Starting Points with Plasmodium falciparum Transmission-Blocking Potential for Antimalarial Drug Discovery” (PLoS ONE, 2015) can be followed below.

Molecules are shown by their SMILES. The whole screen tested about 13,000 compounds, of which about 3,200 (25%) showed an effect of 50% or more. The list shows a part of the results.

This test deals with P. falciparum stage V gametocytes. Details: BacTiter-Glo ATP luminescence viability of purified stage V gametocytes in 384-well plates, per cent inhibition versus DMSO. To be noted: 48 h, 5 µM; inhibitor.
Consider `OCCN1CCN(Cc2ccc(-c3cccc(-c4nc5ccc(C(F)(F)F)cc5[nH]4)c3)cc2)CC1` [TCMDC-133024], for which the “% Inhibition” value is listed as 24.38%.

For `CCC1N=C(N)N=C(N)N1OCc1cccc2ccccc12` (stereo not drawn) [TCMDC-131592], the “% Inhibition” value was determined as 22.21%.

Regarding `N#Cc1cccc(CN2CCCN(Cc3cccc(C(=O)Nc4ccc(Cl)cc4)c3)CC2)c1` [TCMDC-135962], the “% Inhibition” value is given as -1.409%.

Take `CN1CCN(CC(=O)Nc2ccc(-c3ccc(-c4nc5ccc(C(F)(F)F)cc5[nH]4)cc3)cc2)CC1` [TCMDC-136985]: the “% Inhibition” value is -42.42%.

Regarding `OC(CNCc1ccccc1OC(F)F)c1cccc(C(F)(F)F)c1` (stereo not drawn) [TCMDC-140395], the “% Inhibition” value came to 21.35%.

Consider `Cc1ccccc1C1CCN(C2CCC(NC(=O)c3cc4cc(C(C)C)ccc4[nH]3)CC2)CC1` (stereo not shown) [TCMDC-133554], for which the “% Inhibition” value came to 15.06%.

In the case of `CC(C)(C)c1ccc(CNCCOc2ccc(Nc3nnc(-c4ccc(-c5ncc[nH]5)cc4)o3)c3ccccc23)cc1` [TCMDC-138667], the “% Inhibition” value is reported as -26.34%.

Take `CC(C)NCc1ccc(OCc2cccc(COc3ccc(CNC(C)C)cc3I)c2)c(I)c1` [TCMDC-137259]: the “% Inhibition” value was 114.3%.

As for `Cc1ccc2ccccc2c1CCCON1C(N)=NC(N)=NC1(C)C` [TCMDC-131758], the “% Inhibition” value was 22.75%.

On to `O=C1OC(c2cc3ccccc3n2S(=O)(=O)c2ccccc2)(c2cc3ccccc3n2S(=O)(=O)c2ccccc2)c2ccccc21` [TCMDC-131245], for which the “% Inhibition” value is given as 29.52%.

Regarding `CCN1CCC(N(Cc2ccc(-c3ccc(C(F)(F)F)cc3)cc2)C(=O)Cn2nc(C)c(=O)cc2SCc2ccc(F)cc2)CC1` [TCMDC-141284], the “% Inhibition” value was determined as 72.73%.

On to `COc1cc(Nc2nccn3c(-c4ccsc4)cnc23)cc(OC)c1OC` [TCMDC-134382], for which the “% Inhibition” value was 37.58%.

As for `Cc1cccc2nc(-c3ccc(-c4cccc(CN5CCCC(O)C5)c4)s3)[nH]c12.O=C(O)C(F)(F)F` (stereo not drawn) [TCMDC-133834], the “% Inhibition” value was -3.04%.

For the compound `CSc1cccc(Nc2nc3ccc(S(=O)(=O)NCC(C)C)cc3n2C(C)C(C)C)c1` (stereo not drawn) [TCMDC-136235], the “% Inhibition” value is reported as -38.43%.

For the compound `COc1ccc2ncc(F)c(NC(=O)C3CCC(NCc4cc5cc(F)cc(F)c5[nH]4)CC3)c2n1` (stereo not shown) [TCMDC-136455], the “% Inhibition” value is listed as 25.24%.

For the compound `CC(C)CNCc1cccc(-c2ccc(CN(CCCN3CCN(C)CC3)C(=O)/C=C/c3ccccc3)cc2)c1` [TCMDC-140545], the “% Inhibition” value came to 109.3%.

For `CCCCCN1CCC(NS(=O)(=O)c2ccc(C(=O)Nc3cccc(C(F)(F)F)c3)cc2)C1` (stereo not shown) [TCMDC-132771], the “% Inhibition” value is reported as 83.46%.

On to `CCCc1cn2c3c(cc(C(=O)N[C@@H](Cc4ccccc4)[C@H](O)CNC4CCOCC4)cc13)N(CC)S(=O)(=O)CC2` [TCMDC-135774], for which the “% Inhibition” value is 46.67%.

As to `Cc1cccc2[nH]c(-c3cccc(-c4ccc(NC(=O)C5CCCO5)cc4)c3)nc12` (stereo not drawn) [TCMDC-136969], the “% Inhibition” value is -0.7596%.

Consider `O=C(Nc1ccccc1)N1CCOC(CCN2CCC(F)(F)CC2)(c2ccc(Cl)c(Cl)c2)C1` (stereo not shown) [TCMDC-135565], for which the “% Inhibition” value is on record as -12.88%.

Consider `CC(=O)Nc1cccc(C(=O)Nc2cccc(-c3ccc(-c4nc5cc(F)ccc5[nH]4)s3)c2)c1` [TCMDC-132142], for which the “% Inhibition” value came to 5.899%.

In the case of `Cc1ccc2nc(C)cc(NN=Cc3cccc(Cl)c3)c2c1` [TCMDC-142063], the “% Inhibition” value amounted to 87.16%.

Turning to `CC(C)(C)c1ccc(CN2CCC(CNC(=O)c3cc(-c4cccc(C(F)(F)F)c4)cs3)C2)cc1` (stereo not drawn) [TCMDC-134442], the “% Inhibition” value came out at 107%.

Consider `COC(=O)c1ccc(CC(C)NCC(O)c2ccc3ccc4ccccc4c3c2)cc1` (stereo not drawn) [TCMDC-131429], for which the “% Inhibition” value is 28.11%.

`CN1CCC(N2CCN(c3ccc4c(=O)nc(CCc5cccc(F)c5F)n(CC(=O)N(C)Cc5ccc(-c6ccc(C(F)(F)F)cc6)cc5)c4n3)CC2)CC1` [TCMDC-136512]: the “% Inhibition” value came out at 105.9%.

Take `Cc1cccc2nc(-c3ccc(-c4cccc(CNCCCN5CCCC5=O)c4)s3)[nH]c12.O=C(O)C(F)(F)F` [TCMDC-132762]: the “% Inhibition” value is recorded as -3.129%.

Consider `COc1ccc(Cl)cc1N1CCN(CCCNC(=O)c2ccc(-c3nc4cc(Cl)c(F)cc4[nH]3)cc2)CC1` [TCMDC-140094], for which the “% Inhibition” value was determined as 66.12%.

Take `FC(F)(F)c1ccc2[nH]c(-c3cccc(-c4ccc(CNCC5CCCO5)cc4)c3)nc2c1.O=C(O)C(F)(F)F` (stereo not drawn) [TCMDC-133103]: the “% Inhibition” value is reported as -16.51%.

For the compound `COc1ccccc1-c1ccc(CNC(=O)C(CN2CCN(C)CC2)c2ccccc2)cc1` (stereo not shown) [TCMDC-136897], the “% Inhibition” value is given as 12.07%.

On to `COc1ccc(NC(=O)CCNc2cc(C)nc(Nc3ccccc3)n2)cc1` [TCMDC-134731], for which the “% Inhibition” value turned out to be 16.78%.

With `Fc1ccc2nc(-c3ccc(-c4ccc(CNCC5CCCO5)cc4)s3)[nH]c2c1` (stereo not shown) [TCMDC-133100], the “% Inhibition” value came out at -65.64%.

For the compound `N#Cc1c(N2CCN(c3ccc(F)cc3)CC2)nc(N)c2c(N)nc3c(c12)CC(=O)N3C1CC1` [TCMDC-124490], the “% Inhibition” value is 43.84%.

With `CCc1ccc(C(=O)Nc2cccc(CN3CCCN(Cc4ccc(O)cc4)CC3)c2)cc1` [TCMDC-141884], the “% Inhibition” value was 21.35%.

For `CC(C)Cn1cc(C2CCN(CCN3CCC(CNC(=O)c4ccc(NC(=O)c5ccc(Cl)cc5)cc4)CC3)CC2)c2ccccc21` [TCMDC-138865], the “% Inhibition” value is on record as 102.8%.

In the case of `Nc1ccn([C@@H]2O[C@H](COC(c3ccccc3)(c3ccccc3)c3ccccc3)[C@@H](O)[C@@H]2O)c(=O)n1` [TCMDC-131864], the “% Inhibition” value stood at 13.5%.

Consider `Cc1ccc([S+]([O-])Cc2ccc(Cl)cc2)cc1` (stereo not shown) [TCMDC-131393], for which the “% Inhibition” value stood at 8.887%.

For `O=C(Nc1ccc2c(c1)CCN(C1CCC1)CC2)c1cn(-c2ccccc2)nc1-c1ccccc1` [TCMDC-136083], the “% Inhibition” value is listed as 54.47%.

With `CC(C)CNCc1cccc(-c2cccc(CNC3CCN(Cc4ccccc4)CC3)c2)c1` [TCMDC-140479], the “% Inhibition” value is given as 106.4%.

With `Cc1nc(-c2ccc(-c3ccc(C(=O)Nc4ccc(Cl)c(N5CCN(C)CC5)c4)cc3)c(C)c2)no1` [TCMDC-131979], the “% Inhibition” value was -60.2%.

Take `N#Cc1ccc(Cn2ccc3c4c(N)nc(N)nc4ccc32)cc1` [TCMDC-137820]: the “% Inhibition” value stood at 103.8%.

Take `O=C(/C=C/c1ccc(Cl)c(Cl)c1)NCCCCCN1CCC(NC(=S)Nc2ccc(F)cc2F)CC1` [TCMDC-135900]: the “% Inhibition” value is 33.5%.

For `COc1cc(/C=C/C(=O)NCC(CCNc2cc(=O)c3ccccc3[nH]2)NCc2cc(Br)cc(Br)c2)cc(OC)c1` (stereo not shown) [TCMDC-140217], the “% Inhibition” value came out at -26.95%.

Take `O=C(Nc1ccc(Cl)c(Cl)c1)N1CCc2cc3nccc(N4CCN5CCC[C@H]5C4)c3cc21` [TCMDC-140055]: the “% Inhibition” value is on record as 49.62%.

Regarding `CC[C@H]1CN2CC[C@@H]1C[C@@H]2[C@@H](O)c1cc(-c2ccc(F)cc2)nc2ccc(OC)cc12` [TCMDC-141379], the “% Inhibition” value is 96.07%.

On to `CCc1ccc(NC(=O)c2cccc(CN3CCCN(CC4CCCCC4)CC3)c2)cc1` [TCMDC-135988], for which the “% Inhibition” value is -39.09%.

As to `CC(NC(=O)c1ccc(O)c(-c2ccc(Cl)c(Cl)c2)c1)C(=O)NCCN1CCOCC1` (stereo not shown) [TCMDC-140849], the “% Inhibition” value stood at 3.738%.

Consider `O=[N+]([O-])c1cccc(CNCC2CCN(Cc3ccc(Cl)c(Cl)c3)CC2)c1` [TCMDC-141206], for which the “% Inhibition” value was 3.652%.

In the case of `CCCc1ccc(C(=O)N2C(c3nccs3)C(C(N)=O)CC2(CC(C)C)C(=O)O)cc1` (stereo not shown) [TCMDC-138717], the “% Inhibition” value is reported as -10.33%.

As for `CCC(=O)Nc1ccc(Nc2nc(C)cc(N3CCCC3)n2)cc1` [TCMDC-124971], the “% Inhibition” value was -15.13%.

Regarding `O=C(Nc1ccc(Cn2ncc(N3CCCNCC3)c(Cl)c2=O)cc1)Nc1cccc(SC(F)(F)F)c1` [TCMDC-133321], the “% Inhibition” value was -32.98%.

For the compound `CCOc1cc2c(cc1OCC)C(c1ccc(O)c(Cl)c1)NCC2` (stereo not drawn) [TCMDC-125439], the “% Inhibition” value is listed as 10.77%.

As to `CCn1c(=O)c(C(=O)Nc2cc(Cl)c(OC)cc2OC)nc2ccccc21` [TCMDC-125064], the “% Inhibition” value is recorded as -72.41%.

Turning to `COc1ccc(S(=O)(=O)NC2CCN(c3cc(C)nc(Nc4cccc(C#N)c4)n3)CC2)cc1` [TCMDC-134215], the “% Inhibition” value is on record as 11.7%.

Turning to `CCN(CC)CCN(Cc1ccc(-c2ccc(C(F)(F)F)cc2)cc1)C(=O)Cn1c(CCc2cc(F)c(F)c(F)c2)nc(=O)c2ccccc21` [TCMDC-140944], the “% Inhibition” value turned out to be 66.72%.

Take `CCC(C)(C)c1ccc(OCCCC(=O)Nc2ccc(Cl)c([N+](=O)[O-])c2)c(C(C)(C)CC)c1` [TCMDC-125721]: the “% Inhibition” value is listed as -38.1%.

For `CCCCNC[C@@H](O)[C@H](Cc1ccccc1)NC(=O)c1cc2c3c(c1)c(CC)cn3CCS(=O)(=O)N2C` [TCMDC-135802], the “% Inhibition” value was 53.96%.

In the case of `Nc1ccc2[nH]cc(C3CCN(CCC4CCN(C(=O)/C=C/c5ccc(Cl)c(Cl)c5)CC4)CC3)c2n1` [TCMDC-140062], the “% Inhibition” value worked out at 107.7%.

Regarding `O=C(Nc1cccc(C(F)(F)F)c1)c1cccc(S(=O)(=O)NC2CCN(CC3CCCCC3)C2)c1` (stereo not drawn) [TCMDC-132487], the “% Inhibition” value is recorded as 9.75%.

For the compound `CCCCCCN1CCCN(Cc2ccc(C(=O)Nc3ccc(CC)cc3)cc2)CC1` [TCMDC-136450], the “% Inhibition” value is reported as 13.19%.

On to `Cc1cccc2nc(-c3ccc(-c4ccc(CN5CC(C)OC(C)C5)cc4)cc3)[nH]c12.O=C(O)C(F)(F)F` (stereo not shown) [TCMDC-133823], for which the “% Inhibition” value was -0.7329%.

On to `CN(C)CCN(Cc1ccccc1-c1ccc(CNCCc2ccccc2)cc1)C(=O)NC1CCCCC1` [TCMDC-140626], for which the “% Inhibition” value was 107.8%.

`Oc1ccc(CN2CCN(CCOC(c3ccccc3)c3ccccc3)CC2)cc1Cl` [TCMDC-135690]: the “% Inhibition” value stood at -0.9629%.

Regarding `COc1cccc(C(=O)Nc2ccc(Nc3nc(C)cc(N(C)C)n3)cc2)c1` [TCMDC-124720], the “% Inhibition” value is -4.624%.

With `Cc1ccc2[nH]c3ccccc3c(=O)c2c1` [TCMDC-123947], the “% Inhibition” value was 19.38%.
